From PubChem BioAssay (NCI)
This is part of a sample that, as a whole, favours compounds with a hit. Of some 83,000 tested, about 20% had one in any assay.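 Values shown are percent growth following 48 h exposure of cells in 96-well plates to a single concentration of compound; below 10 was considered active.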 Unmarked numbers belong to inactive results. The source made the active and inactive calls.

The compounds below were run on HL-60(TB) leukemia (assay: NCI-60 one-dose screen, 48 h (100 = growth as untreated, 0 = no growth, -100 = all killed)). Conditions: 10 µM unless noted.

Point of comparison: Cc1cc(C)c(N2C(=O)CC(Nc3ccc(Cl)cc3Cl)C2=O)c(C)c1 (stereo not given), growth 100%. Against it:
- COc1cc(/C=C/C(=O)c2ccc(NC(=O)COc3cccc4cccnc34)cc2)cc(OC)c1OC — lower, 34.7%
- N#Cc1c(-c2ccc(F)cc2)cc(-c2c[nH]c3ccccc23)nc1-c1c[nH]c2ccccc12 — lower, 98.9%
- CC[C@H](CC[C@@H](C)[C@H]1CC[C@H]2[C@@H]3CC(=O)C4=CC(=O)/C(=C/c5ccc([N+](=O)[O-])cc5)C[C@]4(C)[C@H]3CC[C@]12C)C(C)C — lower, 83.5%
- C#CCOc1ccccc1C(Nc1ccccc1)c1nnnn1C1CCCCC1 (stereo not given) — lower, 91.6%
- CC(C)Sc1nc(Nc2ccc(S(N)(=O)=O)cc2)c(C#N)c(-c2ccc(F)cc2)n1 — lower, 45.4%
- O=C1/C(=C/c2ccccc2[N+](=O)[O-])Oc2ccc(O)cc21 — lower, 24.3%
- Cn1ccnc1C(=O)/C=C/c1ccc(NC(=O)Nc2ccc(Cl)cc2)cc1 — lower, 44.2%
- O=C(O)CCCCCN1C(=O)/C(=C/c2ccc(O)c(O)c2)SC1=S — higher, 101%
- O=S(=O)(NCCCNc1nccc(-n2cnc3ccccc32)n1)c1ccc(F)cc1 — lower, 90.9%
- C=CCn1c(SCC(=O)c2ccc(Br)cc2)nnc1-c1c[nH]c2ccccc12 — lower, 92.3%
- CC(C)(C)OC(=O)N1C(=O)c2c(c3c4ccccc4[nH]c3c3ccc4ccccc4c23)C1=O — lower, 39.6%
- CNC(=O)c1cc(N2CCc3cc(NC(=O)Nc4ccc(N5CCOCC5)c(C(F)(F)F)c4)ccc32)ccn1 — lower, 13%
- Cc1ccc(-n2cc(/C=C/C(=O)c3ccc(S(C)(=O)=O)cc3)c(-c3ccc(S(C)(=O)=O)cc3)n2)cc1 — lower, 69.4%
- C[C@@H]1C[C@H]2C(=O)O[C@@H](C)C(NC(=O)[C@H](Cc3cc(F)cc(F)c3)NC(=O)Nc3ccc(Cl)cc3F)C(=O)N3CCC[C@H]3C(=O)N3CCCC[C@H]3C(=O)N[C@@H](CO)C(=O)N2C1 (stereo not given in full) — lower, 13.5%
- COc1c(N2CC3CCCNC3C2)c(F)cc2c(=O)c(C(=O)N/N=C/c3ccc4c(c3)OCO4)cn(C3CC3)c12 (stereo not given) — lower, 75.8%
- CC1(C)CC[C@]2(C(=O)NCCCCCCN(CCCN)CCCN)CC[C@]3(C)C(=CC[C@@H]4[C@@]5(C)CC[C@H](O)C(C)(C)[C@@H]5CC[C@]43C)[C@@H]2C1 — lower, 99.1%
- CCOC(=O)c1c(Nc2ccccc2)nn2c(-c3ccc(OC)c(OC)c3)ccnc12 — lower, 43.3%
- O=C(CSc1nc2ccccc2c(=O)n1-c1ccccc1)Nc1cccc(C(=O)/C=C/c2ccccc2)c1 — lower, 99.1%
- O=C(CCCCCCN1CC(=O)N2[C@@H](C3CC3)c3[nH]c4ccccc4c3C[C@H]2C1=O)NO — lower, 31.8%
- CCCCN1C(=O)/C(=c2\sc3n(c2=O)C2C(NN=3)N(CC)C(=O)N2CC)c2cc(C)ccc21 (stereo not given) — lower, 93.2%
- COc1cc(-c2nc(-c3ccccc3)[nH]c2-c2ccnc(NCCCNS(=O)(=O)c3cccc(F)c3)n2)ccc1Cl — lower, 55.1%
- O=C(O)c1cn(C2CC2)c2cc(N3CCN(C(=O)CN4C(=O)CSC4=O)CC3)c(F)cc2c1=O — higher, 135%
- CC1(COc2ccc3ncc(C#Cc4cncc(C(=O)Nc5cccc(C(F)(F)F)c5)c4)n3n2)COC1 — lower, 39.9%
- Cc1ccc(-c2cc3nc(C(Cl)Cl)nc(-c4ccccc4)n3n2)cc1 — lower, 55.1%
- CCOC(=O)c1c(NC(=O)c2cccc(C(F)(F)F)c2)sc2c1CCC(=O)C2 — lower, 37.7%
- O=C1[C@H]2Cc3c([nH]c4ccccc34)[C@@H](c3c(Cl)cccc3Cl)N2C(=O)CN1C1CCN(CC2CCCCC2)CC1 — lower, 35.4%
- CC1CC(=O)C2=C(C1)Nc1ccc(Br)cc1CC2c1c[nH]c2ccc(Br)cc12 (stereo not given) — lower, 21.2%
- N/C(=N\C(N)=N\c1nc2ccccc2s1)c1ccc(C(F)(F)F)cc1 — lower, 53.6%
- O=C1Nc2ccccc2/C1=C/c1ccc(OCC(=O)c2ccccc2)cc1 — higher, 105%

CC[C@]12C=CCN3CC[C@]4(C(=C(C(=O)OC)C1)Nc1cc5c(cc14)[C@@H]1[C@H](O5)[C@@H](O)[C@@]4(CC)CC(C(=O)OC)=C5Nc6cc(O)ccc6[C@@]56CCN1C46)C32 (stereo not given in full) was tested, and the growth was -9.82% (active).
In the case of O=C(NNc1nc2cc(F)c(F)cc2n2cccc12)c1cccnn1, the growth is reported as -2.31% (active).
For Cc1cc(NS(=O)(=O)c2ccc(-c3cnc(C4CC4)o3)cc2)ccc1I, the growth was 1.38% (active).
In the case of CN1CCN(Cc2ccc(NC(=O)c3cncc(C#Cc4cnc5ccc(OCC(F)F)nn45)c3)cc2C(F)(F)F)CC1, the growth is reported as -52.2% (active).
O=C(Nc1cc(Cl)cc(Cl)c1)Nc1nc2ccc([N+](=O)[O-])cc2s1 was tested, and the growth was -50.1% (active).
For Cc1cc2nc(C(Cl)Cl)nc(-c3ccco3)n2n1, the growth was -4.98% (active).
With CC(c1ccccc1)N1C(=O)/C(=C/c2csc(C#N)n2)SC1=S (stereo not given) the growth was 4.32% (active).
For NC(N)=Nc1ccc(Oc2cccc(Nc3ccc(Br)c(C(F)(F)F)c3)c2)cn1, the growth was -62.9% (active).
O=c1oc2ccc(-c3ccc(F)cc3F)cc2c(=O)n1-c1cccc(C(F)(F)F)c1 was tested, and the growth was -32.7% (active).
With Oc1ccccc1-c1nnc(SCc2ccc(O)c3ncccc23)n1-c1ccccc1 the growth was 4.52% (active).
